High-throughput results deposited in PubChem BioAssay by National Center for Advancing Translational Sciences (NCATS).
Sampled rows, rich in hits. Any-hit rate of the full collection: about 3.2%.
GLP1R inv ag: GLP-1 receptor (human) inverse agonism; AID 624417; Potency, µM (titrated, usually from 38.3 µM), usual class: inhibitors; 410,000 compounds, 1.6% hits; HEK293 GLP-1R CRE-luciferase, luminescence, 24 h; GLP-1R form is constitutively active; further: nearly all actives have a fitted effect of over 55% in size
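HEK293 cells stably co-expressing a cAMP-responsive luciferase reporter and constitutively active GLP-1R were seeded, incubated 12 h, then exposed to compounds for 24 h at 37 C. Luminescence was read 12 min after detection reagent; inverse agonists lower signal.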
HEK293 tox: cytotoxicity counter-screen for GLP-1 receptor inverse agonists | HEK293 cAMP-luciferase reporter cells, luminescence, 24 h | Potency, µM (doses to about 38.3 µM), hits mostly inhibitors | 410,000 compounds, 0.13% hits;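 further: loss of luciferase light is scored as toxicity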
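1536-well qHTS counterscreen of the MLSMR; 200 cells/uL, 12 h pre-incubation, 23 nL cpd, 24 h at 37 deg C 5% CO2, luciferase detection reagent, 12 min RT, luminescence. Inhibition = undesired.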
ClpP mod: qHTS Assay for Activators of ClpP; 340,000 compounds, 1.9% hits; Potency, µM (highest dose often 57.5 µM); ATP-dependent Clp protease proteolytic subunit (Bacillus subtilis (strain 168)), P80244; purified B. subtilis ClpP, FRET peptide cleavage, 20 min; active means well fitted falling curve with a large enough effect; inconclusive means small, poorly fitted or top-dose-only effect; inactive means no such curve, though single readings can be large or run the other way; further: the source files actives as falling curves though it sought activators and does not explain the sign; nearly all actives have a fitted effect of over 65% in size
Target sequence (P80244 whole entry, looked up): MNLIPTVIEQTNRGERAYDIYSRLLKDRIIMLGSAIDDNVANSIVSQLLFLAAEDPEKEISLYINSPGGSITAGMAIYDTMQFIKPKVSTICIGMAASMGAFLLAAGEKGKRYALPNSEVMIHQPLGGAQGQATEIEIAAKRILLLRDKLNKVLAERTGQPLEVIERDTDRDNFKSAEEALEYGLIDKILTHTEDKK
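Buffer: 100 mM Tris/HCl pH8, 100 mM KCl, 0.05% low protease BSA, 2.5% glycerol, 0.01% Tween-20. ClpP 10 microg/mL final; 20 min RT; delta FRET normalized to ADEP and DMSO controls.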
GLP1R ag: activates the human GLP-1 receptor | AID 624172 | Potency, µM (doses to about 45.6 µM), most hits filed as activators | HEK293 GLP-1R CRE-luciferase, luminescence, 4-6 h; cells express a hypersensitive GLP-1R form | 380,000 compounds, 0.007% hits | P43220
Each line names hits and unclear results; the compound was inactive in the other large screens. Unless noted, the call rests on the fitted dose curve; in most records, active means well fitted curve in the direction sought with a large enough effect; inconclusive means small, poorly fitted or top-dose-only effect, or another doubt; inactive means no such curve, though single readings can be large; an effect the other way counts as inactive or inconclusive.

COc1ccccc1N1CCN(Cc2nc(N)nc(Nc3ccc(C)c(Cl)c3)n2)CC1	GLP1R inv ag 2.2µM
Cc1ccc2c(=O)cc(C(=O)Nc3c(C)cccc3C)oc2c1	none (no result: GLP1R ag)
CN(C)CCCN(C(=O)c1cc(-c2cccs2)nc2ccccc12)c1nc2c(F)cccc2s1	GLP1R inv ag inconclusive, HEK293 tox inconclusive
CCn1c(NCc2cccc(Cl)c2)nc2ccccc21	GLP1R inv ag inconclusive (no result: GLP1R ag)
CCC(C)NCC(=O)Nc1ccc(-c2nc3cc(NC(=O)CNC(C)CC)ccc3o2)cc1 (centres undefined)	HEK293 tox inconclusive, ClpP mod 12.6µM
Fc1ccccc1Cn1c(-c2ccccc2)nc2ccccc21	GLP1R inv ag inconclusive (no result: GLP1R ag)
CCN(c1cccc(C)c1)C(CNS(=O)(=O)c1ccccc1)c1ccccc1 (centres undefined)	GLP1R inv ag inconclusive (no result: GLP1R ag)
CN(C)S(=O)(=O)c1ccc(Nc2nc(C3CC3)nc3c2nnn3Cc2ccccc2Cl)cc1	ClpP mod 32µM
Cc1cc(C)n(CCc2nc3c4ccccc4nc(N4CCN(c5ccccc5F)CC4)n3n2)n1	none (no result: GLP1R ag)
CCN(CC)CCNC(=O)c1ccc(NC(=O)Nc2cccc3ccccc23)cc1	GLP1R inv ag 10µM, ClpP mod inconclusive
CN(CC(=O)Nc1ccc(C#N)cc1)Cc1ccc(Cl)cc1	GLP1R inv ag inconclusive
COc1ccc2nc3c(cc2c1)c(NC(=O)C1CCCO1)nn3CC(C)C (centres undefined)	GLP1R inv ag inconclusive, ClpP mod 22µM
Cc1ccc(S(=O)(=O)NC2CCCc3ccccc32)cc1C (centres undefined)	GLP1R inv ag 5.01µM
CCCCCCc1ccc(-c2ncc(N)cn2)cc1	ClpP mod 31.6µM
O=C1OCCN1C(=O)[C@H]1[C@H](c2ccc(F)cc2)C(c2cccc(Cl)c2)=NN1c1ccc(Br)cc1	GLP1R inv ag 8.9µM
Cc1ccsc1CN(C)CC(=O)Nc1cccc(S(=O)(=O)N(C)c2ccccc2)c1	GLP1R inv ag 8.91µM
CSc1nc2nccc(-c3ccc4c(c3)OCO4)n2n1	none (no result: ClpP mod)
CCOc1ccc(CNC(=O)CN2N=C(c3ccccc3)CCC2=O)cc1OC	none (no result: GLP1R ag)
CC(=O)Nc1ccc2[nH]c(C)c(CC=C(Cl)Cl)c(=O)c2c1	ClpP mod 31.6µM
O=C(Cc1ccc(NC(=O)N2CCCCc3ccccc32)cc1)NCc1cccc(Br)c1	none (no result: GLP1R ag)
Cc1cc(=O)n(C(C)C(=O)N2CCCc3ccccc32)c2c1c(C)nn2-c1ccccc1 (centres undefined)	none (no result: GLP1R ag)
COc1ccc(C)cc1NC(=O)CCS(=O)(=O)c1ccc2c(c1)CC(=O)N2C	none (no result: GLP1R ag)
N#CC(c1cccc([N+](=O)[O-])c1)C(CC(=O)c1ccccc1)c1ccccc1 (centres undefined)	GLP1R inv ag inconclusive
CCOc1cc(CNCCO)cc(Br)c1OCc1cccs1	GLP1R inv ag inconclusive
CCC(=O)N1CCc2cc(S(=O)(=O)NCCC(=O)Nc3cc(C)ccc3OC)ccc21	none (no result: GLP1R ag)
Cc1cc(SCC(=O)NC2(C#N)CCCCC2)nc2c(C)cccc12	GLP1R inv ag 10µM, ClpP mod 32µM
CCCOc1ccc(-c2nc(OC)c3ccccc3n2)cc1	ClpP mod 31.6µM
CC1(C(=O)NCc2ccc(F)c(F)c2)Cc2c(-c3cccc(C(F)(F)F)c3)ccnc2O1 (centres undefined)	GLP1R inv ag 10µM
CCCCNC(=O)CCCCCn1c(=O)[nH]c2cc(OC)c(OC)cc2c1=O	ClpP mod 28.2µM
CC(C(=O)NCCC1=CCCCC1)c1ccc([N+](=O)[O-])cc1 (centres undefined)	GLP1R inv ag 10µM (no result: ClpP mod)
Cc1ccc(S(=O)(=O)N2CCC(=O)N([C@H](COCc3ccc(Cl)cc3Cl)Cc3ccccc3)CC2)cc1	GLP1R inv ag inconclusive
CC1(C)Cc2cccc(OCC(=O)N3CCN(c4ccc(F)cc4)CC3)c2O1	GLP1R inv ag inconclusive
Cc1ccc(NC(=O)CC(C)S(=O)(=O)c2ccc3c(c2)NC(=O)CO3)c(C)c1 (centres undefined)	none (no result: GLP1R ag)
COc1cc2c(NC3CCN(C)CC3)nc(N3CCCN(C)CC3)nc2cc1OCCCCCCN(C)C	none (no result: GLP1R inv ag, HEK293 tox, GLP1R ag)
COc1ccc(Sc2ccc(NC(=O)c3ccccc3Cl)cc2C#N)cc1	GLP1R inv ag 13µM, HEK293 tox inconclusive, ClpP mod inconclusive
CCNC(=O)/C(=C\C=C\c1ccccc1)NC(=O)c1ccc(Br)o1	ClpP mod 3.2µM
CCOC(=O)c1[nH]c2ccc(Br)cc2c1NC(=O)CCN1CCC(C)CC1	GLP1R inv ag inconclusive
Cc1c(C(=O)Nc2cccc(-c3nc4ccccc4s3)c2)oc2ccccc12	ClpP mod 22µM (no result: GLP1R ag)
